Source: the supplement of paper PMC6555819

test system: VDR:RXRa (NR concentration 270 nM, RXRa partner concentration 90 nM); test: PBM binding z-score (relative to random genomic background probes); higher = stronger binding; sequences stand for … in GC…GCGATTGACAGCGTAGAATGAAGG
Method: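 Protein-binding microarray (Agilent 4x180K custom design, double-stranded 60-nt probes: 5' GC cap, 34-nt variable region, 24-nt constant primer region; full probe sequence given). Purified or IVT nuclear receptor:RXRα heterodimers (3:1 NR:RXRα, mostly 270:90 nM) or homodimers were incubated for 1 h in PBS with 2% milk and no ligand, then detected with Alexa488 antibodies. Fluorescence from o1-orientation probes (~5 replicates averaged) was converted to z-scores against 500 random hg19 background probes. Variable regions are seed direct-repeat (DR0–DR5) sites, all their single-nucleotide variants and half-site ablations.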

Row | Sequence | PBM binding z-score
1 | TAGCCTAGGTCATTCAGGGGCCACTATAGAAAGC | 3.95
2 | CCTACTCGGCCAAAAAGGTCATTGATGCCGATAA | 4.9
3 | CCTACGGGGCCACGAAAGGTCATTGATTCAGTGA | 5.53
4 | CGTCAAAGTTCAACTGAGGTAACGTAAAGCACGC | 5.16
5 | TCTTGTAGGTCAATAGAGGTTAAGAAAGTGCGCT | 4.85
6 | TGTCAATGTTCAAAGGTAACGTAAGTATCCACAC | 0.373
7 | ATATGTAGGTTAAGCGTCATTCAGGTTGGTTCGC | 0.888
8 | CGTTCAAGGTCAAAGGTCAGTGAAGAGATGACGG | 6.9
9 | CAAACTAGGTCACAAAAGGTCAAAGTCGAATGAC | 6.51
10 | TATAAAGGGTCAAAGGCCAGAGTACGAATGTCGA | 4.86
11 | CCTAGCAGGCCAATCTAGGTCACTCAAGGCTTGA | 0.635
12 | TCTGCTAGGTCAACGTTGGTCAGCTAATCTGCTA | 1.46
13 | CCTCGGAGGACAGAAGGTCAAAGCTGTCCGCTTT | 2.84
14 | CGAACTAGGTCTAAGGACAGTGAAAGGCGACGTA | -0.556
15 | CGAACGAGGTCATGAGTTGATAGCAAATGCCGAT | 5.57
16 | CGTCAAAGGTCAAGGTAACGTAACAGAAAGCAGC | 5.13
17 | ATATGTAGGTTATCGGGTCATACAGTTTGCGCAT | 5.13
18 | CCTACTGGGCCGTTCAGAGGTCATTGATCATATG | 3.58
19 | ATCGAAAGGTCGTGAGGTAAGTATACAGAAAGGC | 3.44
20 | CCTAGTGGGCCAAGGTCATTGATCAGTCAAAGCA | 3.33

Row | Sequence | PBM binding z-score
21 | ATCGAAAGGTCCACGAGGTGAGTATACACCGTTT | 1.22
22 | AGAATGAGGTTACCAAAGTTCAGGGAAACGCTTG | 5.53
23 | CAAACTAGGTCACTAAAGGTCAAAGTCGAATGAC | 6.48
24 | AGTCAAAGTTCAGGACGACGTAACGTAAAGCACG | 2.18
25 | GCTGCTAGGTCAACTGATGGTCACCTAAAGCTCG | 2.05
26 | ACTTACGGCTCAACGAGGTTATAGCACGCGTATA | 1.53
27 | AGAATGGGGTTATACGTAGATCAGGGAAGAAAGT | 3.03
28 | CGAACTAGGTCGAGGACAGTGAATCTCCGCACGC | 0.0505
29 | CCTGCGAGGTCATGGTCAGCTAATCTACAGTATG | 5.17
30 | ATCGAAAGGTCCAAGGTGAGTATACCCACCCGAA | 0.423
31 | ACTCGGAGGACAAAGGTCAGGGCTACGCCAGTGA | 3.43
32 | CGAACAAGGTCATCCAGGACAGTGAATACATTGA | 6.39
33 | CGTCAAAGGTCAATGCTAGGTCAGTGAAAGCATT | 6.01
34 | CGTCCGAGGTCAAGGTCAGTGAAAGAGACTCGAA | 5.48
35 | AATACGGGGTCACTAGGCCAGAGTAGGTACGAAT | 6.16
36 | CAAACTAGGTCACAGTGGTCAAAGTCCGTGCGTA | 4.36
37 | CGTCAAAGGTCAAGGTCAGTGAAAGAGACTCGAA | 5.77
38 | CCTTACGGGTCAAGGTTATAGCCCGGGTGGTACG | 3.31
39 | GCTTACGGGTCCAAGGTTATAGCATGAATAGAAT | 1.26
40 | CGTCAAAGATCAAGGTAACGTAACAGAAAGCAGC | -0.129
